± gives the standard deviation of the averaged measurements.
Experiments:
Details in all cases: concentration: 10 µM; 24 h
[1] = test system: HCC1569; assay: cell number relative to DMSO (% of DMSO); higher = more cells (less growth inhibition / toxicity)
How it was run: (§1)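 Treatment: HCC1569 and TDF cells, 800 per well in 384-well plates with RPMI and 10% FBS, were given compounds at 10 µM for 24 h at 37 °C, in triplicate. Readout: after 3.7% formaldehyde fixation, cells were stained with a rabbit anti-H1.0 antibody, an AlexaFluor 647 secondary and DAPI. Reported values are H1.0 nuclear intensity or cell number as percent of the plate control, taken as the median of replicates, with positional smoothing for HCC1569.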

[2] = test system: TDF; assay: as above
How it was run: as §1

[3] = test system: TDF; assay: H1.0 immunofluorescence intensity relative to DMSO (% of DMSO); higher = stronger H1.0 induction, active = 120 or more
How it was run: as §1

[4] = test system: HCC1569; assay: H1.0 immunofluorescence intensity relative to DMSO (% of DMSO); higher = stronger H1.0 induction, active = 140 or more
How it was run: as §1
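For H1.0 immunofluorescence intensity relative to DMSO in this document: TDF is a line of transformed human dermal fibroblasts of mesenchymal origin.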
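For cell number relative to DMSO in this document: TDF denotes transformed human dermal fibroblasts of mesenchymal origin.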

CCCCN1CCCC[C@H]1C(=O)Nc1c(C)cccc1C.Cl
cell number [1]: 104
cell number [2]: 107
H1.0 immunofluorescence intensity [3]: 96.8 (inactive)
H1.0 immunofluorescence intensity [4]: 108 (inactive)

CC#CCOC(=O)c1c(C)nc2sc3c(c2c1N)CCC(O)C3 (centres undefined)
cell number [1]: 87.1
cell number [2]: 85.8
H1.0 immunofluorescence intensity [3]: 99.5 (inactive)
H1.0 immunofluorescence intensity [4]: 134 (inactive)

O=C(O)CCC(C(=O)O)N1C(=O)c2ccccc2C1=O [L-Glutamic acid, N-phthaloyl-]
cell number [1]: 101
cell number [2]: 110
H1.0 immunofluorescence intensity [3]: 91.4 (inactive)
H1.0 immunofluorescence intensity [4]: 105 (inactive)

CC(C)Cc1ccc(C(C)C(=O)O)cc1 (stereo not drawn) [S(+)-Ibuprofen]
cell number [1]: 103
cell number [2]: 108
H1.0 immunofluorescence intensity [3]: 96 (inactive)
H1.0 immunofluorescence intensity [4]: 90.5 (inactive)

CN1C2CCCC1CC(NC(=O)c1nn(C)c3ccccc13)C2 (centres undefined) [Granisetron]
cell number [1]: 93.7
cell number [2]: 93.9
H1.0 immunofluorescence intensity [3]: 104 (inactive)
H1.0 immunofluorescence intensity [4]: 102 (inactive)

O=C1CCC(N2C(=O)c3ccccc3C2=O)C(=O)N1 (centres undefined) [Thalidomide]
cell number [1]: 101
cell number [2]: 102
H1.0 immunofluorescence intensity [3]: 97.1 (inactive)
H1.0 immunofluorescence intensity [4]: 96.7 (inactive)

CS(=O)(=O)CCNCc1ccc(-c2ccc3ncnc(Nc4ccc(OCc5cccc(F)c5)c(Cl)c4)c3c2)o1 [Lapatinib]
cell number [1]: 59.8
cell number [2]: 57.6
H1.0 immunofluorescence intensity [3]: 124 (active)
H1.0 immunofluorescence intensity [4]: 151 (active)

Cn1c(=O)c2[nH]c(C3CCCC3)nc2n(C)c1=O [8-Cyclopentyl-1,3-dimethylxanthine]
cell number [1]: 97.7
cell number [2]: 99.4
H1.0 immunofluorescence intensity [3]: 98.6 (inactive)
H1.0 immunofluorescence intensity [4]: 102 (inactive)

CNC1C(O)C(NC)C2OC3(O)C(=O)CC(C)OC3OC2C1O (centres undefined) [Spectinomycin]
cell number [1]: 104
cell number [2]: 98
H1.0 immunofluorescence intensity [3]: 97 (inactive)
H1.0 immunofluorescence intensity [4]: 87 (inactive)

CCOC(=O)C(CCc1ccccc1)NC(C)C(=O)N1CCCC1C(=O)O (centres undefined) [Enalapril]
cell number [1]: 104
cell number [2]: 106
H1.0 immunofluorescence intensity [3]: 98.8 (inactive)
H1.0 immunofluorescence intensity [4]: 118 (inactive)

CN(C)c1ccc(O)c2c1CC1CC3C(N(C)C)C(=O)C(C(N)=O)=C(O)C3(O)C(=O)C1=C2O (centres undefined) [Minocycline]
cell number [1]: 107
cell number [2]: 101
H1.0 immunofluorescence intensity [3]: 110 (inactive)
H1.0 immunofluorescence intensity [4]: 88.6 (inactive)

O=C([O-])CCCc1ccccc1.[Na+] [Sodium Phenylbutyrate]
cell number [1]: 103
cell number [2]: 106
H1.0 immunofluorescence intensity [3]: 96.4 (inactive)
H1.0 immunofluorescence intensity [4]: 97.7 (inactive)

c1ccc2c(Oc3nc(Nc4ccc(N5CCOCC5)cc4)c4ncn(C5CCCCC5)c4n3)cccc2c1
cell number [1]: 84.3
cell number [2]: 92.2
H1.0 immunofluorescence intensity [3]: 101 (inactive)
H1.0 immunofluorescence intensity [4]: 150 (active)

CN(C(Cc1ccc(OS(=O)(=O)c2cccc3cnccc23)cc1)C(=O)N1CCN(c2ccccc2)CC1)S(=O)(=O)c1cccc2cnccc12 (centres undefined)
cell number [1]: 75.2 ± 17
cell number [2]: 95.6 ± 12
H1.0 immunofluorescence intensity [3]: 113 (inactive)
H1.0 immunofluorescence intensity [4]: 127 (inactive)

O=C1Cc2c([nH]c3ccc(Br)cc23)-c2ccccc2N1 [Kenpaullone]
cell number [1]: 76.3 ± 6.3
cell number [2]: 93.1 ± 3.2
H1.0 immunofluorescence intensity [3]: 91.6 (inactive)
H1.0 immunofluorescence intensity [4]: 101 (inactive)

CC(CCc1ccc(O)cc1)NCCc1ccc(O)c(O)c1.Cl (centres undefined) [Dobutamine hydrochloride]
cell number [1]: 101
cell number [2]: 95.7
H1.0 immunofluorescence intensity [3]: 85.4 (inactive)
H1.0 immunofluorescence intensity [4]: 91 (inactive)

O=C(ON1C(=O)CCC1=O)N1CCN(C(c2ccc(Cl)cc2)c2ccc(Cl)cc2)CC1
cell number [1]: 77.8
cell number [2]: 82.1
H1.0 immunofluorescence intensity [3]: 112 (inactive)
H1.0 immunofluorescence intensity [4]: 126 (inactive)

CC1(C)C=Cc2c(ccc3c2OC[C@@H](c2ccc(O)cc2O)C3)O1
cell number [1]: 99.4
cell number [2]: 93.1
H1.0 immunofluorescence intensity [3]: 101 (inactive)
H1.0 immunofluorescence intensity [4]: 109 (inactive)

CCC(C)N(C)C(=O)c1cc2ccccc2c(-c2ccccc2Cl)n1 (centres undefined)
cell number [1]: 101
cell number [2]: 110
H1.0 immunofluorescence intensity [3]: 90.8 (inactive)
H1.0 immunofluorescence intensity [4]: 84 (inactive)

CCCCCC=CCC=CCC=CCC=CCCCC(=O)OC(CO)CO [2-Arachidonoylglycerol]
cell number [1]: 104
cell number [2]: 107
H1.0 immunofluorescence intensity [3]: 97.3 (inactive)
H1.0 immunofluorescence intensity [4]: 99.5 (inactive)

Cc1cccc(C)c1OCC(C)N.Cl (centres undefined) [Mexiletene hydrochloride]
cell number [1]: 104
cell number [2]: 104
H1.0 immunofluorescence intensity [3]: 87.8 (inactive)
H1.0 immunofluorescence intensity [4]: 94.3 (inactive)

Cc1ccccc1C(OCCN(C)C)c1ccccc1.Cl (centres undefined) [Orphenadrine hydrochloride]
cell number [1]: 100
cell number [2]: 111
H1.0 immunofluorescence intensity [3]: 96.6 (inactive)
H1.0 immunofluorescence intensity [4]: 97 (inactive)

CCCCCCCCC(=O)NCc1cc(OC)c(O)cc1I [N-(4-hydroxy-2-iodo-5-methoxybenzyl)nonanamide]
cell number [1]: 96.2
cell number [2]: 98.9
H1.0 immunofluorescence intensity [3]: 93.2 (inactive)
H1.0 immunofluorescence intensity [4]: 116 (inactive)

Cl.Cn1ccc2cc3c(cc21)CCN3C(=O)Nc1cccnc1
cell number [1]: 101
cell number [2]: 112
H1.0 immunofluorescence intensity [3]: 87.9 (inactive)
H1.0 immunofluorescence intensity [4]: 100 (inactive)

CCN(Cc1ccncc1)C(=O)C(CO)c1ccccc1 (centres undefined) [Tropicamide]
cell number [1]: 104 ± 5.5
cell number [2]: 105 ± 8.1
H1.0 immunofluorescence intensity [3]: 98.4 (inactive)
H1.0 immunofluorescence intensity [4]: 100 (inactive)

CCCNCC(O)COc1ccccc1C(=O)CCc1ccccc1.Cl (centres undefined) [Propafenone hydrochloride]
cell number [1]: 95.4
cell number [2]: 103
H1.0 immunofluorescence intensity [3]: 99.2 (inactive)
H1.0 immunofluorescence intensity [4]: 102 (inactive)

O=C1c2cccc(O)c2C(=O)c2c(O)cc(CO)cc21 [Aloe-emodine]
cell number [1]: 95.7
cell number [2]: 89.9
H1.0 immunofluorescence intensity [3]: 97.3 (inactive)
H1.0 immunofluorescence intensity [4]: 99.5 (inactive)

CC1(C)OC2CC3C4CC(F)C5=CC(=O)C=CC5(C)C4(F)C(O)CC3(C)C2(C(=O)CO)O1 (centres undefined) [Fluocinolone acetonide]
cell number [1]: 101
cell number [2]: 96.3
H1.0 immunofluorescence intensity [3]: 88.2 (inactive)
H1.0 immunofluorescence intensity [4]: 124 (inactive)

Cl.Cl.NCCNS(=O)(=O)c1cccc2cnccc12 [H-9 dihydrochloride]
cell number [1]: 102
cell number [2]: 90.7
H1.0 immunofluorescence intensity [3]: 107 (inactive)
H1.0 immunofluorescence intensity [4]: 100 (inactive)

CCCC1=C(c2ccc(O)cc2)N(c2ccc(O)cc2)NC1=C1C=CC(=O)C=C1 [1,3,5-tris(4-hydroxyphenyl)-4-propyl-1H-pyrazole]
cell number [1]: 98.3
cell number [2]: 107
H1.0 immunofluorescence intensity [3]: 92.5 (inactive)
H1.0 immunofluorescence intensity [4]: 99.1 (inactive)

Cc1cc(O)c2c(c1)C(=O)c1cc(O)cc(O)c1C2=O [Emodin]
cell number [1]: 98.4 ± 1.2
cell number [2]: 96.8 ± 5.4
H1.0 immunofluorescence intensity [3]: 98.6 (inactive)
H1.0 immunofluorescence intensity [4]: 89.8 (inactive)

CCOc1nc(NC(=O)Cc2cc(OC)ccc2OC)cc(N)c1C#N [JNK Inhibitor VIII]
cell number [1]: 97.9
cell number [2]: 104
H1.0 immunofluorescence intensity [3]: 92.7 (inactive)
H1.0 immunofluorescence intensity [4]: 120 (inactive)

C[C@@H]([C@@H](O)c1ccc(O)cc1)N1CCC(O)(c2ccccc2)CC1
cell number [1]: 102
cell number [2]: 91.1
H1.0 immunofluorescence intensity [3]: 94.7 (inactive)
H1.0 immunofluorescence intensity [4]: 105 (inactive)

O=C1c2ccccc2-n2c1nc1ccccc1c2=O [Tryptanthrin]
cell number [1]: 96.9
cell number [2]: 53.6
H1.0 immunofluorescence intensity [3]: 101 (inactive)
H1.0 immunofluorescence intensity [4]: 93.6 (inactive)

CN(C)CCC=C1c2ccccc2COc2ccccc21.Cl [Doxepin hydrochloride]
cell number [1]: 100
cell number [2]: 95.2
H1.0 immunofluorescence intensity [3]: 93.1 (inactive)
H1.0 immunofluorescence intensity [4]: 97.5 (inactive)

C=C1CC23CC1(O)CCC2C12C=CC(O)C(C)(C(=O)O1)C2C3C(=O)O (single isomer, unassigned; (+)) [(+)-Gibberellic acid]
cell number [1]: 108
cell number [2]: 112
H1.0 immunofluorescence intensity [3]: 98.6 (inactive)
H1.0 immunofluorescence intensity [4]: 89.5 (inactive)

CNc1ncnc2c1ncn2C1OC(CO)C(O)C1O (centres undefined) [N6-Methyladenosine]
cell number [1]: 95.6
cell number [2]: 106
H1.0 immunofluorescence intensity [3]: 93.9 (inactive)
H1.0 immunofluorescence intensity [4]: 110 (inactive)

Nc1ncnc2c1nc(Br)n2C1OC2COP(=O)([O-])OC2C1O.[Na+] (centres undefined) [8-Bromo-cAMP sodium]
cell number [1]: 104
cell number [2]: 110
H1.0 immunofluorescence intensity [3]: 95.5 (inactive)
H1.0 immunofluorescence intensity [4]: 90.3 (inactive)

Brc1c(Br)c(Br)c2[nH]cnc2c1Br [4,5,6,7-tetrabromo-1H-benzimidazole]
cell number [1]: 69.9
cell number [2]: 71.5
H1.0 immunofluorescence intensity [3]: 111 (inactive)
H1.0 immunofluorescence intensity [4]: 103 (inactive)

Cl.Nc1ccn(C2OC(CO)C(O)C2O)c(=O)n1 [Cytosine-1-beta-D-arabinofuranoside hydrochloride]
cell number [1]: 75.3
cell number [2]: 45.5
H1.0 immunofluorescence intensity [3]: 121 (active)
H1.0 immunofluorescence intensity [4]: 100 (inactive)

CC(C)NCC(O)c1ccc(O)c(O)c1.O=C(O)C(O)C(O)C(=O)O (stereo not drawn) [S(+)-Isoproterenol (+)-bitartrate]
cell number [1]: 105
cell number [2]: 97.6
H1.0 immunofluorescence intensity [3]: 91.8 (inactive)
H1.0 immunofluorescence intensity [4]: 93.4 (inactive)

N#CC(=C(N)Sc1ccc(N)cc1)c1ccccc1C(F)(F)F [MEK1/2 Inhibitor]
cell number [1]: 100
cell number [2]: 111
H1.0 immunofluorescence intensity [3]: 86 (inactive)
H1.0 immunofluorescence intensity [4]: 110 (inactive)

CCCCCCCCCCCCCCCCCCC(=O)O [Nonadecanoic acid]
cell number [1]: 96.7
cell number [2]: 102
H1.0 immunofluorescence intensity [3]: 101 (inactive)
H1.0 immunofluorescence intensity [4]: 98 (inactive)

Cc1cccc(C=Cc2ccccc2)n1
cell number [1]: 101
cell number [2]: 104
H1.0 immunofluorescence intensity [3]: 96.7 (inactive)
H1.0 immunofluorescence intensity [4]: 100 (inactive)

CC[C@H](C)[C@H](N)C(=O)N1CCC[C@H]1C(=O)N[C@H](C(=O)O)[C@@H](C)CC
cell number [1]: 102
cell number [2]: 85.3
H1.0 immunofluorescence intensity [3]: 97.2 (inactive)
H1.0 immunofluorescence intensity [4]: 103 (inactive)

Nc1ccc(-c2cccc3c(=O)cc(N4CCOCC4)oc23)cc1
cell number [1]: 78.1
cell number [2]: 99.3
H1.0 immunofluorescence intensity [3]: 82.5 (inactive)
H1.0 immunofluorescence intensity [4]: 156 (active)

CC(C)NCC(O)COc1cccc2ccccc12 (centres undefined) [Propranolol]
cell number [1]: 102
cell number [2]: 106
H1.0 immunofluorescence intensity [3]: 94.7 (inactive)
H1.0 immunofluorescence intensity [4]: 108 (inactive)

O=C1NC(=O)C(=Cc2ccc3nccnc3c2)S1 [PI 3-Kg Inhibitor]
cell number [1]: 103
cell number [2]: 110
H1.0 immunofluorescence intensity [3]: 87.2 (inactive)
H1.0 immunofluorescence intensity [4]: 114 (inactive)

Nc1nc(N)c2nc(-c3ccccc3)c(N)nc2n1 [Triamterene]
cell number [1]: 98.6
cell number [2]: 112
H1.0 immunofluorescence intensity [3]: 85.8 (inactive)
H1.0 immunofluorescence intensity [4]: 102 (inactive)

NC(C(=O)O)C1CC1C(=O)O [(2S,1'S,2'S)-2-(carboxycyclopropyl)glycine]
cell number [1]: 105
cell number [2]: 110
H1.0 immunofluorescence intensity [3]: 85.1 (inactive)
H1.0 immunofluorescence intensity [4]: 83.4 (inactive)

OC[C@H]1NC[C@@H](O)[C@@H]1O [1,4-Dideoxy-1,4-imino-D-arabinitol]
cell number [1]: 105
cell number [2]: 97.9
H1.0 immunofluorescence intensity [3]: 88.6 (inactive)
H1.0 immunofluorescence intensity [4]: 90.4 (inactive)

— the supplement of paper PMC7156485
